Measurements taken from PubChem BioAssay AID743279 (National Center for Advancing Translational Sciences (NCATS), 2014).
Screen size: about 360,000 compounds; about 17,000 (4.7%) were called active. Inconclusive results (about 5%) are left out. What follows is part of a selection rich in actives, with near analogues and random picks from the rest. A number with no mark means an inactive call. No stated cut-off is given here; in the data, active means activity change below about -50%; inconclusive means mostly about -30% to -49%; inactive means weaker than that.

experiment: qHTS for Inhibitors of Inflammasome Signaling: IL-1-beta AlphaLISA Primary Screen; conditions: THP-1 LPS/ATP IL-1B secretion, 16 h; at 57.5 µM, hits give low values
Method in brief: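 Secreted IL-1B measured by AlphaLISA bead assay after 16 h compound exposure of THP-1 cells; compounds (final up to 57.5 uM) added 1 h before LPS (250 ng/mL) and ATP (1.25 mM) stimulation; lower signal means less secretion.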
On the % scale 0 is the no-effect control and ±100 the full control effect.

SMILES	activity change
CC(=O)NC(NC(=S)Nc1c(C)n(C)n(-c2ccccc2)c1=O)C(Cl)(Cl)Cl (stereo not drawn)	0%
C[C@@H]1C(c2ccc(F)cc2)=NN(c2ccc(Br)cc2)[C@H]1C(=O)N1CCOC1=O	-54.4% (active)
CC(C)CC1C(=O)N(Cc2cn(Cc3ccco3)nn2)CCS(=O)(=O)N1Cc1ccc(-c2ccc(Cl)c(Cl)c2)cc1 (stereo not drawn)	-82.3% (active)
CN=C(NC#N)NCCSCc1nc[nH]c1C	33.7%
COc1ccc(OCC(O)CN(C)C(=O)C(C)Oc2ccccc2)cc1 (stereo not drawn)	-1.85%
COc1ncnc2c1ncn2CCCNCCN1CCOCC1	44.5%
c1ccc(C(=NNc2nc3ccccc3s2)c2ccccn2)cc1	-21.7%
CC(C)(C)N1CC(c2nc3ccccc3n2Cc2ccc(F)cc2)CC1=O (stereo not drawn)	-16.1%
CCOc1c(Br)cc(/C=C2\C(=O)N(CCC#N)N=C2C)cc1OC	-62.4% (active)
NS(=O)(=O)c1ccc(NC(=O)/C=C/c2ccccc2Cl)cc1	-17.1%
O=C(C1CCCO1)N1CCN(C(=O)C23CC4CC(CC(C4)C2)C3)CC1 (stereo not drawn)	9.67%
C[C@H](CO)N1C[C@H](C)[C@@H](CN(C)C(=O)C2CCCCC2)OCc2cnnn2CCCC1=O	2.8%
O=C1CSC(c2ccc(Cl)cc2)N1 (stereo not drawn)	0%
COC(=O)COc1ccc(S(=O)(=O)N2CCOCC2)cc1	-50.5% (active)
O=c1nc(NO)ccn1C1CCCO1 (stereo not drawn)	13.7%
COc1cc(/C=C/C(=O)OCC(=O)c2ccccc2)cc(OC)c1OC	18.6%
CCOC(=O)c1c(-c2ccccc2)oc2ccc(OCC(=O)NN)cc12	-28.6%
CCCN1CCN(CCCNC(=O)CN2C(=O)COc3ccccc32)CC1	5.04%
CCN1CCCC1CNC(=O)c1cc2cc(OC)c(OC)cc2[nH]1 (stereo not drawn)	-7.87%
Cn1c(=O)c2c(nc(SCCNS(=O)(=O)c3ccccc3)n2C)n(C)c1=O	29.8%
Cc1ccc(CNC(=O)C(=O)c2cn(CC(=O)N3CCOCC3)c3ccccc23)cc1	-24.4%
COC(=O)C(Cc1c[nH]c2ccccc12)NC(=O)CCNC(=O)c1ccco1 (stereo not drawn)	19.3%

SMILES	activity change
CN1CCOC1c1ccc(C2OCCN2C)cc1 (stereo not drawn)	5.1%
CC1=C(C(=O)Nc2cccc(C(=O)NCC(C)c3ccccc3)c2)SCCO1 (stereo not drawn)	24.1%
O=C1c2ccccc2-c2ncnc3c(N4CCOCC4)cc(N4CCOCC4)c1c23	-66.7% (active)
O=c1c2c(nc3n1CCCCC3)sc1c(O)cccc12	24.7%
Cc1ccc(S(=O)(=O)N2C[C@]3(O)C[C@@H]4C(=O)N(c5ccccc5)C(=O)[C@@H]4C[C@]3(OC(=O)NC3CC3)C2)cc1	-19.7%
O=C(Nc1cccc2c1CCCC2)C1CCN(C(=O)NC2CCCCC2)CC1	15.3%
N=c1n(Cc2ccc(Cl)cc2)c2ccccc2n1CC(O)c1ccco1 (stereo not drawn)	-59.8% (active)
COc1cccc(/C=C/C(=O)OCC(=O)N2CCCc3ccccc32)c1	-0.538%
CC1CCC(C(C)C)C(=O)/C1=C\c1ccc(NC(=O)CCC(=O)O)cc1 (stereo not drawn)	0%
CCOc1ccc(OCc2cccc(C(=O)N(CC)CC)c2)cc1	0%
CCN(CC)CCCNC(=O)c1cc2c(=O)[nH]c3ccc(C)cc3c2s1	-65.6% (active)
O=C(NNC(=O)C(O)c1ccccc1)NC1CCCCC1 (stereo not drawn)	14.4%
C[C@H]1CN([C@@H](C)CO)C(=O)CCCn2cc(nn2)CO[C@@H]1CN(C)S(=O)(=O)c1cccc(C#N)c1	12.5%
CN(C)C(=O)c1cccc(-c2cnc3c(NC=O)cc(-c4ccc(C(=O)N5CCOCC5)cc4)cn23)c1	-14.1%
COc1ccc2oc(=O)cc(-c3cc4ccccc4o3)c2c1	-52.1% (active)
CC(C=Cc1ccccc1)=NNS(=O)(=O)c1ccc([N+](=O)[O-])cc1	-3.19%
CC(=O)O[C@]1(C(C)=O)CC[C@H]2[C@@H]3C=C(C)C4=CC(=O)CC[C@]4(C)[C@H]3CC[C@@]21C	-10.2%
COC(=O)c1ccc(CNC(=O)Cn2cc(C)c(=O)[nH]c2=O)cc1	15.5%
CN(CCO)C(=O)c1nc[nH]c1C(=O)N(C)Cc1ccccc1	26.2%
CC(C)c1cc(C(=O)N/N=C/C(Br)=C/c2ccccc2)n[nH]1	-78.1% (active)
CC(C)c1nccn1S(=O)(=O)c1cc([N+](=O)[O-])ccc1Cl	0%
CC1CCN(C2=NC(=O)/C(=C/c3cn[nH]c3-c3ccccc3)S2)CC1	-59.2% (active)

SMILES	activity change
COC(=O)C[C@@H]1C=C[C@@H](NS(=O)(=O)c2cccc(OC)c2)[C@@H](CO)O1	-5.98%
C=CCNC(=O)/C(=C\c1cccc([N+](=O)[O-])c1)NC(=O)c1ccccc1	11.9%
COc1ccc(-c2coc3c(C(=O)NC(C)C)cccc23)c(C)c1	-10.6%
CCn1cc(CN2CCC(C(=O)Nc3cccc(-c4cccc(Cl)c4)c3)CC2)cn1	-79.5% (active)
CCN1C(=O)[C@H]2[C@@H](c3ccc(C(F)(F)F)cc3)N[C@]3(CCCN(Cc4ccc(Br)cc4)C3=O)[C@H]2C1=O	-19.9%
COc1cccc(/C(C)=N/Nc2ncc(Cl)cc2Cl)c1	-80.6% (active)
Cc1nn(-c2ccccc2)nc1C(=O)OCC(=O)N1CCCCC1C (stereo not drawn)	12%
CNc1cncc(-c2cccc(C(=O)N3CCOCC3)c2)n1	-12.2%
CN1CCN(C(=O)c2ccccc2NC(=O)COc2ccccc2Cl)CC1	7.63%
O=C(O)CC1=C(Nc2ccccc2)C(=O)N(c2ccccc2)C1c1ccc(Cl)cc1 (stereo not drawn)	0%
CC[C@]1(c2ccccc2OC)C(=O)N(C(=O)OC)N1C(=O)OC	-76.7% (active)
CC(C)Oc1cc(F)ccc1-c1cc(C(=O)Nc2cccc(Cl)c2)[nH]n1	19.8%
CC(C)(c1ccccc1)c1ccc(OCCN)cc1	-93.8% (active)
COc1cccc(CNc2nc3cc(-c4csc5ccccc45)sc3c(=O)n2C)c1	-22.5%
CCOC(=O)N(C)c1c(CC)nc2c(OCc3ccccc3C(=O)OC)cccn12	6.05%
CCN(C(=O)CSc1ncn[nH]1)c1cccc2ccccc12	19.5%
COc1ccccc1NC(=S)NC(=O)C(C)C	3.02%
O=C(Cc1ccccc1)Nc1cccc(NC(=O)c2ccccc2)c1	-19.5%
Cc1cc(C(=O)NC2CCN(Cc3ccccc3)CC2)n[nH]1	-8.74%
CCOc1cccc(=O)c2c(C)n(CC3CCCO3)c(C)c12 (stereo not drawn)	13.1%
Nc1[nH]c(C(=O)c2ccccc2)c(-c2ccc(Br)cc2)c1C(=O)NC1CC1	12%
COc1ccc(-c2c(C#N)cnc(C)c2C)c(O)c1OC	-20.7%

SMILES	activity change
COc1ccccc1-n1c(-c2cc(-c3ccco3)[nH]n2)n[nH]c1=S	5.01%
CCOC(=O)CCc1c(C)c(C#N)c2[nH]c3ccccc3n2c1=O	-90.1% (active)
COc1ccc(C(C)C)cc1-c1ccc2nncn2c1	15.9%
Cn1cccc1/C=N/NC(=O)c1ccc(OC(F)(F)C(F)F)cc1	81.3%
Cc1c(C(C)(C)O)[nH]c2ccc(C#N)cc12	38.6%
Cc1ccc(S(=O)(=O)N2CCCCC2)cc1NC(=O)CCNC(=O)c1ccccc1Cl	10.9%
CCOC(=O)[C@]12CCCC=C1N(CCC1=CCCCC1)C(=O)[C@H](CC(=O)N1CCN(C(=O)c3ccco3)CC1)C2	-5.52%
N#Cc1c(-c2cccs2)nc(SCC(=O)c2ccc(Br)cc2)[nH]c1=O	13.2%
CC1(c2ccccc2)CC(C)(C)N(C(=O)c2cc([N+](=O)[O-])cc([N+](=O)[O-])c2)c2ccccc21 (stereo not drawn)	5.37%
CN(Cc1ccccc1)C(=O)[C@@H]1CCCN1C(=O)[C@@H]1CCCN1C(=O)c1c(F)cccc1F	32.8%
Cc1ccc2nc(-c3ccco3)c(Cc3cccc(Cl)c3)n2c1	-21.3%
COc1ccc(NC(=O)C(=O)NCC(=O)Nc2cccc(C(F)(F)F)c2)cc1	10.7%
CNC(=O)c1cccc2nc3ccccc3nc12	-78.6% (active)
Cc1ccc(-c2ccc(/C=N/NC(=O)CN3CCOCC3)o2)cc1[N+](=O)[O-]	-11%
Cc1csc(NC(=O)C2=COCCO2)n1	-3.32%
Cc1ccc(-c2cnc(C(O)c3cc(Cl)cc(Cl)c3)[nH]2)cc1 (stereo not drawn)	6.64%
CCc1nc2c(OCCc3cccc(OC)c3)cccn2c1N(C)C(=O)c1ccc(C)cc1	-7.64%
O=C(Nc1ccccc1F)c1ccccc1-c1ccc(C(F)(F)F)cc1	9.12%
Cc1nn(-c2ncc(C(F)(F)F)cc2Cl)c(=O)n1-c1ccccc1	24.1%
CC1(C(=O)NCc2ccccc2)CN(S(C)(=O)=O)CC(=O)N1CC(F)(F)F (stereo not drawn)	30.7%
O=C(CCNC(=O)c1ccc(Cl)cc1)NC1CCCc2ccccc21 (stereo not drawn)	1.14%
Cc1cccc(NC(=S)NC23CN4CN(CN(C4)C2)C3)c1	-14.8%
